Screens as filed in PubChem BioAssay.
MLL AF4-AF9 inh: inhibitors of human MLL-AF4/AF9 interaction. P42568. AlphaScreen, biotin-AF4 peptide binding to FLAG-AF9. 0.47% of 350,000 active. inhibition, % at 10 µM;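 active = every replicate reaching a set inhibition limit, whatever the replicate mean, cut at about 25% in these data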;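 note: 0% = plate neutral control median and 100% = total signal loss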
FGF22 binding: binders of recombinant human FGF22 by thermal shift. SYPRO orange fluorescence; percent of sucrose octasulfate shift, DMSO zero. Q9HCT0. 1.5% of 340,000 active. activity (Tm shift, normalised), % at 9.99 µM;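 active = mean Tm shift, scaled 0 neutral to 100 positive control, at about 1.3% or above, every replicate too, limit read from the data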
Target sequence (Q9HCT0 whole entry, looked up): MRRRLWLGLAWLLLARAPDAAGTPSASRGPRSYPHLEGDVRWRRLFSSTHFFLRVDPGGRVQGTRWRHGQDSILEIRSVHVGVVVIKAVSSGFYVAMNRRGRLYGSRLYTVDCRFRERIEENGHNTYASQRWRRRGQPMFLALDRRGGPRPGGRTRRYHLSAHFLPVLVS
ERAP1 HTS inh: blocks human ERAP1 aminopeptidase activity | Q9NZ08 | 0.15% of 340,000 active | inhibition, % at 10.7 µM | AID 652197 | recombinant ERAP1, Leu-AMC fluorescence, 60 min;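 active = mean replicate inhibition of at least 30%, or all replicates individually reaching that 30% level; inactive = mean below 30% and not every replicate reaching it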;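 note: 0% = neutral control wells and 100% = L-leucinethiol positive control wells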
RAD52 inh: RAD52 (human) annealing inhibition | recombinant RAD52 DNA annealing, FRET fluorescence | P43351 | inhibition, % at 18.7 µM | AID 651710 | 0.46% of 360,000 active;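 active = every replicate showing at least 50% inhibition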
Target sequence (P43351 whole entry, looked up): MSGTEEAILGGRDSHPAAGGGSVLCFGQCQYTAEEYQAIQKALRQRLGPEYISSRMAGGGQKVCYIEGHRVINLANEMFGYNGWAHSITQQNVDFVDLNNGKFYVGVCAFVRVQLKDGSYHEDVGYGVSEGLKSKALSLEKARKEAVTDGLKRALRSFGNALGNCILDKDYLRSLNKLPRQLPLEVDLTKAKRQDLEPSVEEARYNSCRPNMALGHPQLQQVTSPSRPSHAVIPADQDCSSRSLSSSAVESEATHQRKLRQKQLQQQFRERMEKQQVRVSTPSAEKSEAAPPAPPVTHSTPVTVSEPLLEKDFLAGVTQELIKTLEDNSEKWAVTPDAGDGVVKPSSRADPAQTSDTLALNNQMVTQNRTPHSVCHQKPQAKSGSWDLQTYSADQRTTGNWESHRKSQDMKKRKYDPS
DENV2 CPE: protects cells from dengue virus 2 cytopathic effect; DENV2-infected cells, cytopathic effect rescue, plate reader; CPE inhibition, % at 9.99 µM; 1.7% of 350,000 active; in the data active = CPE inhibition above about 20%, passing the limit was not always enough; tested in BHK-21 cells;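 note: 0% = median of neutral control wells and 100% = median of positive control wells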
An asterisk follows results filed as active; ! = repeats disagree. A selection: hits, their analogues and other compounds. The true share with any hit is near 4%.

Cc1ccc(S(=O)(=O)Oc2ccccc2)cc1 was read as MLL AF4-AF9 inh -4, FGF22 binding 0, ERAP1 HTS inh -6, RAD52 inh 2 and DENV2 CPE 1.
For C[C@H](CO)N1C[C@H](C)[C@@H](CN(C)S(C)(=O)=O)Oc2ncc(C#CCN(C)C)cc2C1=O the results were MLL AF4-AF9 inh 0, FGF22 binding 0, ERAP1 HTS inh 0, RAD52 inh 8 and DENV2 CPE 1.
`CO[C@@H]1CN(C)C(=O)c2ccc(NS(=O)(=O)c3ccc(C)cc3)cc2OC[C@H](C)NC[C@@H]1C` gave MLL AF4-AF9 inh -1, FGF22 binding 0, ERAP1 HTS inh -1, RAD52 inh -8 and DENV2 CPE 7.
Screening C[C@H](CO)N1C[C@H](C)[C@@H](CN(C)C(=O)CCN2CCCCC2)Oc2ncc(C#Cc3ccccc3)cc2C1=O returned MLL AF4-AF9 inh 11, FGF22 binding 0, ERAP1 HTS inh -2, RAD52 inh 7 and DENV2 CPE -7.
Screening O=C(CCl)Nc1cccc(S(=O)(=O)NC2=NCCCCC2)c1 returned MLL AF4-AF9 inh -3, FGF22 binding 0, ERAP1 HTS inh -2, RAD52 inh -5 and DENV2 CPE -1.
`Cc1csc(=O)n1CCC(=O)OCC(=O)Nc1cc([N+](=O)[O-])ccc1Cl` gave MLL AF4-AF9 inh 1, FGF22 binding 0, ERAP1 HTS inh 0, RAD52 inh -5 and DENV2 CPE 37*.
CCN(CC)C(=O)Cn1cc(C(=O)C(=O)N2CC=C(c3ccccc3)CC2)c2ccccc21 was read as MLL AF4-AF9 inh -1, FGF22 binding 43*, ERAP1 HTS inh 1, RAD52 inh -336 and DENV2 CPE -2.
C[C@@H]1CCCCO[C@@H](CN(C)Cc2ccc(Cl)c(Cl)c2)[C@@H](C)CN([C@H](C)CO)C(=O)c2cc(NC(=O)c3ccncc3)ccc2O1 was read as MLL AF4-AF9 inh 3, FGF22 binding 0, ERAP1 HTS inh -2, RAD52 inh -67 and DENV2 CPE -6.
For O=S(=O)(Nc1cccc(S(=O)(=O)N2CCCCC2)c1)c1ccccc1F the results were MLL AF4-AF9 inh 2, FGF22 binding 44*, ERAP1 HTS inh 1, RAD52 inh -6 and DENV2 CPE -2.
`CC1C[N+](=C2C=C(N3CCOCC3)CC(C)(C)C2)CC(C)O1` (centres undefined) gave MLL AF4-AF9 inh -21, FGF22 binding 0, ERAP1 HTS inh 55*, RAD52 inh -10 and DENV2 CPE -1.
Screening C[C@@H]1CN([C@@H](C)CO)C(=O)c2cc(-c3cccnc3)cnc2O[C@@H]1CN(C)C(=O)c1ccccc1F returned MLL AF4-AF9 inh -8, FGF22 binding 0, ERAP1 HTS inh 1, RAD52 inh -7 and DENV2 CPE 46*.
For CN1c2ccc(-c3ccc(F)cc3)cc2[C@@H]2[C@@H](CCN2C(=O)Nc2ccc(F)cc2)[C@@H]1CO the results were FGF22 binding 0 and DENV2 CPE 5.
O=C(C[C@H]1CC[C@@H](NC(=O)C2CCC2)[C@@H](CO)O1)NCCCN1CCOCC1 was read as MLL AF4-AF9 inh 0, FGF22 binding 0, ERAP1 HTS inh 1, RAD52 inh 0 and DENV2 CPE -4.
For C[C@H](CO)N1C[C@H](C)[C@H](CN(C)Cc2ccc(C(=O)O)cc2)Oc2ccc(NS(=O)(=O)c3cn(C)cn3)cc2C1=O the results were MLL AF4-AF9 inh -1, FGF22 binding -1, ERAP1 HTS inh -4, RAD52 inh -7 and DENV2 CPE 41*.
For C[C@H]1CN([C@@H](C)CO)C(=O)Cc2cc(NC(=O)CCCCCC(=O)Nc3ccccc3N)ccc2O[C@@H]1CN(C)S(=O)(=O)c1ccccc1 the results were MLL AF4-AF9 inh -1, FGF22 binding 0, ERAP1 HTS inh -2, RAD52 inh -14 and DENV2 CPE 79*.
For O=C(Nc1ccccc1)OC1CC2CC1C1CCCC21 (centres undefined) the results were MLL AF4-AF9 inh -2, FGF22 binding 43*, ERAP1 HTS inh -3, RAD52 inh 5 and DENV2 CPE 15.
Screening Cc1c(F)cccc1NC(=O)CCCCCC1NC(=O)NC1C (centres undefined) returned MLL AF4-AF9 inh 90*, FGF22 binding 0, ERAP1 HTS inh -1, RAD52 inh -8 and DENV2 CPE 2.
CN1CCN(S(=O)(=O)c2ccc(Nc3cccc(Cl)c3)c([N+](=O)[O-])c2)CC1 was read as MLL AF4-AF9 inh 9, FGF22 binding 0, ERAP1 HTS inh 7, RAD52 inh -15 and DENV2 CPE -5.
`CCOC(=O)N1CCN(C(c2ccnc3ccccc23)c2nnnn2-c2ccc3c(c2)OCCO3)CC1` (centres undefined) gave MLL AF4-AF9 inh 1, FGF22 binding 0, ERAP1 HTS inh 3, RAD52 inh -11 and DENV2 CPE -1.
`CO[C@@H]1CN(C)C(=O)c2ccc(NC(C)=O)cc2OC[C@H](C)N(Cc2ccncc2)C[C@H]1C` gave MLL AF4-AF9 inh 0, FGF22 binding 0, ERAP1 HTS inh 3, RAD52 inh -11 and DENV2 CPE 10.
COC(=O)c1ccccc1-c1ccc(/C=N/NC(N)=O)o1 was read as MLL AF4-AF9 inh 3, FGF22 binding 2.9*, RAD52 inh -10 and DENV2 CPE 9.
CCNC(=S)N(CCN(C)C)Cc1cc2cc3c(cc2[nH]c1=O)OCO3 was read as MLL AF4-AF9 inh 2, FGF22 binding 0, ERAP1 HTS inh -2, RAD52 inh -2 and DENV2 CPE 4.
Cc1ccc(-c2nc(=O)[nH]c3ccccc23)cc1 was read as MLL AF4-AF9 inh 6, FGF22 binding 0, ERAP1 HTS inh 1, RAD52 inh -6 and DENV2 CPE -3.
CCn1c(C)c2c([n+]1CC)CC(C)(C)CC2=O was read as MLL AF4-AF9 inh -9, FGF22 binding 0, ERAP1 HTS inh 109* and RAD52 inh -8.
`C[C@@H]1CCCCO[C@H](CN(C)S(=O)(=O)c2ccccc2)[C@H](C)CN([C@@H](C)CO)C(=O)c2cc(NC(=O)Cc3ccccc3)ccc2O1` gave MLL AF4-AF9 inh 0, FGF22 binding 0, ERAP1 HTS inh -1, RAD52 inh -11 and DENV2 CPE -4.
Screening CCc1ccc(C(=O)NNC(=S)Nc2ccc(S(N)(=O)=O)cc2)s1 returned MLL AF4-AF9 inh 0, FGF22 binding 1.8*, ERAP1 HTS inh -2, RAD52 inh -7 and DENV2 CPE -6.
`CN(C)C(=O)c1ccc(-c2ccc([C@H]3[C@H](CO)N4C(=O)CN(C(=O)C5CCC5)C[C@@H]34)cc2)cc1` gave MLL AF4-AF9 inh -1, ERAP1 HTS inh 0, RAD52 inh -6 and DENV2 CPE 2.
